Results from PubChem BioAssay (EPA / NIEHS).
Results filed as inconclusive are left out. Activity calls are given as the source filed them. Rule for the calls, unless noted: active = hit-call score of the fitted dose curve at least 0.9, where 1 is the maximum; inactive = score below 0.9.

Key:
[1] = biological target: Estrogen receptor (Homo sapiens) (UniProt P03372); assay: CCTE_Deisenroth_AIME_384WELL_LUC_Active: CCTE's 384-well Estrogen Receptor Transactivation Assay with AIME metabolic competence (ERTA luciferase; metabolism positive), Deisenroth Lab (AID 2284030; active = hit-call score of the fitted dose curve at least 0.9, where 1 is the maximum)
Summary of the method: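 Test chemicals (10-point series, 0.002 - 200 uM) were preincubated 2 hours with alginate-immobilized phenobarbital/beta-naphthoflavone-induced male Sprague Dawley rat liver S9; conditioned medium then went onto VM7Luc4E2 breast cells for 24 hour. Luciferase gain-of-signal fitted relative to 17beta-estradiol.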

[2] = CCTE_Deisenroth_AIME_384WELL_CTox_Active: Cytotoxicity Assessment (CTOX) in CCTE's 384-well Estrogen Receptor Transactivation Assay with AIME metabolic competence (metabolism positive), Deisenroth Lab (AID 2284037; active = hit-call score of the fitted dose curve at least 0.9, where 1 is the maximum;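 note: chemicals first conditioned 2 h by alginate-bound induced rat liver S9 before cells; activity means signal loss indicating cell death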)
Summary of the method: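 VM7Luc4E2 breast cells received medium pre-incubated 2 h with chemical over alginate microspheres holding induced male Sprague Dawley rat liver S9; viability read 24 h later by protease-substrate fluorescence. Loss of signal, bidirectional fit, 0.002–200 uM.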

[3] = biological target: Estrogen receptor (Homo sapiens) (UniProt P03372); assay: CCTE_Deisenroth_AIME_384WELL_LUC_Inactive: CCTE's 384-well Estrogen Receptor Transactivation Assay without AIME metabolic competence (ERTA luciferase; metabolism negative), Deisenroth Lab (AID 2284038; active = hit-call score of the fitted dose curve at least 0.9, where 1 is the maximum;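 note: hits raise estrogen receptor luciferase signal so potencies reflect agonists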)
Summary of the method: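 VM7Luc4E2 ER transactivation, luciferase bioluminescence after 24 h, using medium pre-incubated 2 h with S9-free alginate microspheres. Concentrations 0.002–200 uM; gain of signal fitted relative to 17beta-estradiol.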

[4] = CCTE_Deisenroth_AIME_384WELL_CTox_Inactive: Cytotoxicity Assessment (CTOX) in CCTE's 384-well Estrogen Receptor Transactivation Assay without AIME metabolic competence (metabolism negative), Deisenroth Lab (AID 2284039; active = hit-call score of the fitted dose curve at least 0.9, where 1 is the maximum;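 note: cell viability via live-cell protease substrate cleaved to fluorescent probe; cells exposed 24 h to medium preincubated 2 h with alginate-water beads without S9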)
Summary of the method: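 Fluorescence from a live-cell protease substrate, read after 24 h in VM7Luc4E2 cells, indicated viability. Test medium came from a 2 h AIME step without hepatic S9 (alginate-water microspheres); concentrations spanned 0.002 - 200 uM, single technical replicate per run.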

[5] = biological target: Estrogen receptor (Homo sapiens) (UniProt P03372); assay: CCTE_Deisenroth_AIME_384WELL_LUC_Shift: CCTE's 384-well Estrogen Receptor Transactivation Assay with AIME metabolic competence data shift (ERTA luciferase; difference in metabolism positive and negative), Deisenroth Lab (AID 2284041);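 note: shift is response with S9 minus without S9 so positive means metabolism raised ER signal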
Summary of the method: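 Here, parent compounds undergo 2 h phase I metabolism by PB/BNF-induced rat S9 before 24 h transactivation in VM7Luc4E2 cells; the curve models S9-positive minus S9-negative response over a 10-point series.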

[6] = CCTE_Shafer_MEA_acute_burst_duration_mean: CCTE's Neural Acute Assay for Mean Burst Duration, Shafer Lab (AID 2284014);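 note: hits are decreases in mean burst duration relative to DMSO controls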
Summary of the method: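 Acute exposure of mature rat cortical networks (DIV 13 or 15) grown on microelectrode arrays to 0.03-40 uM compound. Mean burst duration compared with the 40-min pre-dose baseline over a 40-min post-dose recording at 37 C.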

[7] = CCTE_Shafer_MEA_acute_per_burst_spike_number_mean: CCTE's Neural Acute Assay for Average Number of Spikes Per Burst, Shafer Lab (AID 2284015);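 note: hits are decreases in mean spikes per burst versus baseline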
Summary of the method: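 We recorded spontaneous network firing of rat cortical neurons for 40 min before and 40 min during exposure to compound at 0.03-40 uM, at 37 C. Spikes were detected adaptively at 8x rms noise, and the change in average spikes per burst was fitted against DMSO.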

[8] = CCTE_Shafer_MEA_acute_interburst_interval_mean: CCTE's Neural Acute Assay for Mean Interburst Interval, Shafer Lab (AID 2284016);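 note: percent change of mean interburst interval versus each well's own pre-dose baseline; curves fitted for decrease in interburst interval relative to DMSO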
Summary of the method: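 MEA recording of spontaneous network bursting in primary rat cortical cultures; mean interburst interval was compared before and after a 40-min compound exposure (0.03-40 uM) and expressed as percent change, relative to DMSO.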

[9] = CCTE_Shafer_MEA_acute_burst_percentage_mean: CCTE's Neural Acute Assay for Percentage of Spikes in a Burst, Shafer Lab (AID 2284017);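 for AC50: curve fitted for loss of signal so potency reflects decreased burst percentage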
Summary of the method: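 Compounds were tested at 0.03-40 uM on primary rat cortical neuron networks grown over microelectrodes, with at least three wells per compound. Spontaneous firing was recorded for 40 min before and 40 min after dosing, and the change in burst percentage was computed per well.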

[10] = CCTE_Shafer_MEA_acute_burst_percentage_std: CCTE's Neural Acute Assay for Standard Deviation of Burst Percentage, Shafer Lab (AID 2284018);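 note: fitted in the negative direction so actives lower burst percentage SD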
Summary of the method: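 Primary rat cortical neurons on 16-electrode MEA wells were recorded 40 min at baseline (DIV 13 or 15), then 40 min after compound (0.03-40 uM), at 37 C. Well value is SD across electrodes of spikes-in-bursts/total spikes; endpoint is percent change, DMSO-referenced.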

[11] = CCTE_Shafer_MEA_acute_per_network_burst_spike_number_mean: CCTE's Neural Acute Assay for Average Number of Spikes in a Network Burst, Shafer Lab (AID 2284019);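 for AC50: curve fitted for loss of signal so actives reduce spikes per network burst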
Summary of the method: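 Acute exposure of rat primary cortical networks (DIV 13/15) on MEAs; adaptive spike detection at 8x rms noise, 37 C. Percent change in spikes per network burst after 40 min with compound (0.03-40 uM), negative direction vs DMSO.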

[12] = CCTE_Shafer_MEA_acute_per_network_burst_spike_number_std: CCTE's Neural Acute Assay for Standard Deviation of Number of Spikes in a Network Burst, Shafer Lab (AID 2284020);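 note: fitted for decrease in spike-number SD versus DMSO so actives lower it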
Summary of the method: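 Acute MEA exposure, rat cortical neurons, 0.03-40 uM. Per-well % change versus own baseline; DMSO as negative control.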

[13] = CCTE_Shafer_MEA_acute_per_network_burst_electrodes_number_mean: CCTE's Neural Acute Assay for Mean Number of Electrodes in a Network Burst, Shafer Lab (AID 2284021);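 note: curves fitted for decreases only so hits reduce electrodes per burst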
Summary of the method: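 Rat primary cortical neurons on 16-electrode MEA wells were recorded 40 min at baseline on DIV 13 or 15, then 40 min after compound (0.03-40 uM), at 37 C. Value is percent change per well, fitted in loss direction versus DMSO.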

[14] = CCTE_Shafer_MEA_acute_network_burst_percentage: CCTE's Neural Acute Assay for Percentage of Network Bursts, Shafer Lab (AID 2284022);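 note: curves fitted for loss so actives lower network burst percentage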
Summary of the method: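 Primary rat cortical neurons on 16-electrode MEA wells, treated on DIV 13 or 15 with compound (0.03-40 uM); 40-min baseline and 40-min post-exposure recordings at 37 C. Value is percent change in spikes within network bursts versus baseline, DMSO negative control.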

[15] = CCTE_Shafer_MEA_acute_cross_correlation_area: CCTE's Neural Acute Assay for Area of Cross Correlation, Shafer Lab (AID 2284024);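 note: area under pooled inter-electrode spike cross-correlation near zero lag as percent change from own baseline; curves fitted for loss of cross-correlation area so actives lower synchrony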
Summary of the method: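 Primary rat cortical neurons on 48-well MEA plates (16 electrodes/well) were recorded 40 min at baseline on DIV 13 or 15, then 40 min with compound (0.03-40 uM) at 37 C; cross-correlation area expressed as percent change from baseline.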

[16] = CCTE_Shafer_MEA_acute_cross_correlation_HWHM: CCTE's Neural Acute Assay for Cross Correlation at Half Width at Half Maximum, Shafer Lab (AID 2284026);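 note: percent change per well from pre-dose baseline in spike cross-correlogram half width; hits are a decrease in cross-correlogram half width relative to DMSO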
Summary of the method: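 Primary rat cortical neurons on 16-electrode MEA wells; 40-min baseline on DIV 13 or 15, then 40-min recording with compound (0.03-40 uM) at 37 C. HWHM of spike cross-correlogram expressed as percent change from baseline per well, DMSO reference.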

[17] = CCTE_Shafer_MEA_acute_synchrony_index: CCTE's Neural Acute Assay for Synchrony, Shafer Lab (AID 2284027);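 note: network synchrony index of spontaneous spiking in primary rat cortical neurons on MEAs; fitted for loss of signal so actives lower synchrony relative to DMSO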
Summary of the method: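 The synchrony index is taken as percent change per well between a 40 min baseline and a 40 min recording with compound (0.03–40 uM), at 37C. Rat cortical cultures on multiwell MEAs at DIV 13 or 15, spike threshold 8× rms noise.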

[18] = CCTE_Shafer_MEA_dev_firing_rate_mean: CCTE's Neural Network Formation Assay for Mean Firing Rate, Shafer Lab (AID 2284031);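 note: AUC of well mean spike rate recorded on DIV 5 7 9 and 12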
Summary of the method: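 Spike frequency (spikes/recording length, averaged over active electrodes) was recorded on days 5, 7, 9 and 12 and collapsed to AUC; rat cortical cultures received compound continuously over 12 days of network development.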

[19] = CCTE_Shafer_MEA_dev_burst_rate: CCTE's Neural Network Formation Assay for Burst Rate, Shafer Lab (AID 2284042)
Summary of the method: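 Developmental network assay measuring how 12-day exposure of rat cortical neuron cultures alters bursting on extracellular MEA recordings. Values are AUC of well-mean burst rate across four recording days, relative to DMSO vehicle.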

[20] = CCTE_Shafer_MEA_dev_bursting_electrodes_number: CCTE's Neural Network Formation Assay for Number of Bursting Electrodes, Shafer Lab (AID 2284043; active = hit-call score of the fitted dose curve at least 0.9, where 1 is the maximum;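 note: potency is for loss of bursting electrodes relative to DMSO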)
Summary of the method: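 Counted: electrodes with burst rate ≥1 per 2 min in each well. Cells: primary rat cortex, 1.5 x 10^5/well, on 16-electrode MEA wells. Exposure: DIV 0–12, compound renewed DIV 5 and 9. Recording days 5, 7, 9, 12; AUC vs DMSO baseline.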

Sequence of Estrogen receptor (Homo sapiens) (P03372 whole entry, looked up): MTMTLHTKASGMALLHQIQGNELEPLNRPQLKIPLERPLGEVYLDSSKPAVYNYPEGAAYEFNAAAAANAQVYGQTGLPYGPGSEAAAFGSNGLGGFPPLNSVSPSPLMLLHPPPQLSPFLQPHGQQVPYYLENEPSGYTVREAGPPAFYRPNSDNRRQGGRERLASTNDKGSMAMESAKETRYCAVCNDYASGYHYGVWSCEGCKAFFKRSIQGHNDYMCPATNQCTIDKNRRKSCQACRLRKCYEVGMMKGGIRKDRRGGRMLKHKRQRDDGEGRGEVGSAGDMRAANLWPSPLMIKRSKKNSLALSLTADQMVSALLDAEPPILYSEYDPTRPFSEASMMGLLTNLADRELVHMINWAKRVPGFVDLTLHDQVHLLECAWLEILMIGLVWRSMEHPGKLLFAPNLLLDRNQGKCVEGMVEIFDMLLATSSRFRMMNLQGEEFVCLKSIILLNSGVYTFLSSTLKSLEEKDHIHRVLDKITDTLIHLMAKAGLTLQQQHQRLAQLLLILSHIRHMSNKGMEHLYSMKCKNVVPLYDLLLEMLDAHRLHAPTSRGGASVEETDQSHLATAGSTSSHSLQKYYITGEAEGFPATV

## N#CCC#N
[1]
  outcome: inactive
[2]
  outcome: inactive
[3]
  outcome: inactive
[4]
  outcome: inactive
[5]
  outcome: inactive

## N#Cc1cccnc1
[6]
  outcome: inactive
[7]
  outcome: inactive
[8]
  outcome: inactive
[9]
  outcome: inactive
[10]
  outcome: inactive
[11]
  outcome: inactive
[12]
  outcome: inactive
[13]
  outcome: inactive
[14]
  outcome: inactive
[15]
  outcome: inactive
[16]
  outcome: inactive
[17]
  outcome: inactive
[1]
  outcome: inactive
[3]
  outcome: inactive
[5]
  outcome: inactive

## CN(C)C(=S)S
[6]
  outcome: inactive
[7]
  outcome: inactive
[8]
  outcome: inactive
[9]
  outcome: inactive
[10]
  outcome: inactive
[11]
  outcome: inactive
[12]
  outcome: inactive
[13]
  outcome: inactive
[14]
  outcome: inactive
[15]
  outcome: inactive
[16]
  outcome: inactive
[17]
  outcome: inactive
[4]
  outcome: inactive

## CCCCOC(=O)COC(=O)c1ccccc1C(=O)OCCCC
[6]
  outcome: inactive
[7]
  outcome: inactive
[8]
  outcome: inactive
[9]
  outcome: inactive
[10]
  outcome: inactive
[11]
  outcome: inactive
[12]
  outcome: inactive
[13]
  outcome: inactive
[14]
  outcome: inactive
[15]
  AC50: 11.5 nM (active)
[16]
  outcome: inactive
[17]
  outcome: inactive

## CNC(=O)O/N=C/C(C)(C)S(C)(=O)=O
[1]
  outcome: inactive
[2]
  outcome: inactive
[3]
  outcome: inactive
[4]
  outcome: inactive
[5]
  outcome: inactive

## Cc1cc(C(F)(C(F)(F)F)C(F)(F)F)ccc1NC(=O)c1cccc(I)c1C(=O)NC(C)(C)CS(C)(=O)=O
[6]
  outcome: inactive
[7]
  AC50: 20700 nM (active)
[8]
  outcome: inactive
[9]
  AC50: 5380 nM (active)
[10]
  outcome: inactive
[11]
  AC50: 5870 nM (active)
[12]
  outcome: inactive
[13]
  outcome: inactive
[14]
  outcome: inactive
[15]
  outcome: inactive
[16]
  AC50: 4610 nM (active)
[17]
  AC50: 5740 nM (active)
[18]
  outcome: inactive
[19]
  outcome: inactive
[20]
  AC50: 11300 nM (active)

## CC(C)[C@@H](Nc1ccc(C(F)(F)F)cc1Cl)C(=O)OC(C#N)c1cccc(Oc2ccccc2)c1 (stereo not given in full)
[6]
  AC50: 841 nM (active)
[7]
  AC50: 840 nM (active)
[8]
  AC50: 2120 nM (active)
[9]
  AC50: 620 nM (active)
[10]
  AC50: 1280 nM (active)
[11]
  AC50: 415 nM (active)
[12]
  AC50: 289 nM (active)
[13]
  AC50: 310 nM (active)
[14]
  AC50: 564 nM (active)
[15]
  AC50: 534 nM (active)
[16]
  outcome: inactive
[17]
  AC50: 403 nM (active)
[18]
  outcome: inactive
[19]
  outcome: inactive
[20]
  AC50: 14500 nM (active)

## OCCCCO
[6]
  outcome: inactive
[7]
  outcome: inactive
[8]
  outcome: inactive
[9]
  outcome: inactive
[10]
  outcome: inactive
[11]
  outcome: inactive
[12]
  outcome: inactive
[13]
  outcome: inactive
[14]
  outcome: inactive
[15]
  outcome: inactive
[16]
  outcome: inactive
[17]
  outcome: inactive

## CCCCCCCCCCCCc1cccc(S(=O)(=O)O)c1
[6]
  outcome: inactive
[7]
  outcome: inactive
[8]
  outcome: inactive
[9]
  outcome: inactive
[10]
  outcome: inactive
[11]
  outcome: inactive
[12]
  outcome: inactive
[13]
  outcome: inactive
[14]
  outcome: inactive
[15]
  outcome: inactive
[16]
  outcome: inactive
[17]
  outcome: inactive
[2]
  outcome: inactive
[4]
  outcome: inactive

## Cc1cc(Cl)ccc1OC(C)C(=O)O (stereo not given)
[1]
  outcome: inactive
[2]
  outcome: inactive
[3]
  outcome: inactive
[5]
  outcome: inactive
